Laboratory results: PubChem BioAssay
Several values for one entry are separate records, joined by “and”; a condition that tells them apart may be missing. Identical values can stand only once. Activity calls are given as the source filed them.

What was measured:
Albumin (Bos taurus) = Albumin (Bos taurus) (UniProt P02769); experiment: compounds binding labelled BSA control protein – biochemical, small-molecule microarray, Alexa647 label, 635/667 nm fluorescence, artefact control for SMM control protein annotation, profiling panel (AID 1118); conditions: BSA-A647 binding, fluorescence 635 nm, higher = more signal;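 note: score merges 667 nm emission intensity and signal-to-noise per printed compound spot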
Chain of Albumin (Bos taurus) (P02769 whole entry, looked up): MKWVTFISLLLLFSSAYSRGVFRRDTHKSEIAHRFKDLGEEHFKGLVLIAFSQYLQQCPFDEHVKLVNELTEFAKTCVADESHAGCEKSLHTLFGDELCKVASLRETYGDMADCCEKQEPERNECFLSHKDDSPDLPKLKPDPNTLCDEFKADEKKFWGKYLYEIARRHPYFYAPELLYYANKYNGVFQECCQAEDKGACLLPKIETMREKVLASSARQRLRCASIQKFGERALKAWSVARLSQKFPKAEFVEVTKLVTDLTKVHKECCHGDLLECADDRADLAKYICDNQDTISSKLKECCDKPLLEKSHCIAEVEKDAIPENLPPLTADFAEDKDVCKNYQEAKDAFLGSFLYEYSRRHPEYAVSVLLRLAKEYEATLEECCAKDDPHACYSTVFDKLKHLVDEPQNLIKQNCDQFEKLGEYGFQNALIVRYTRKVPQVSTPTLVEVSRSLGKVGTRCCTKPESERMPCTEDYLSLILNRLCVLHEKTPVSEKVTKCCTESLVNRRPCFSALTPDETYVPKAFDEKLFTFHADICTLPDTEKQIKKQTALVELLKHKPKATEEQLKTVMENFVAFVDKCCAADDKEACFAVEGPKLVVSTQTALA

[1] = probe aXIP binding to arrayed compounds – biochemical, NeuroSMM set, 635/667 nm fluorescence, primary screen (AID 1119); conditions: small-molecule microarray, higher = more signal, called active from +8 up or from −8 down;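 note: probe is the protein aXip251-270 applied at 1 µg/mL to compound-printed slides; binding of probe to printed compounds measured as 667 nm fluorescence plus signal to noise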
[2] = probe aNOTCH3 binding on compound microarray – biochemical, small-molecule microarray, 635/667 nm fluorescence, primary screen (AID 1120); conditions: higher = more signal;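 note: probe is a biotin-tagged antibody raised against NOTCH3 rather than NOTCH3 protein; score merges spot fluorescence near 667 nm with spot signal to noise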
[3] = probe aNOTCH2 binding on compound microarray – biochemical, small-molecule microarray, 635/667 nm fluorescence, primary screen (AID 1121); conditions: higher = more signal;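 note: score merges feature fluorescence read at 667 nm with its signal to noise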
[4] = molecular target: Carbonic anhydrase 2 (Homo sapiens) (UniProt P00918); experiment: compounds binding carbonic anhydrase 2 – biochemical, small-molecule microarray, Alexa647-labelled CAII, profiling panel (AID 1122); conditions: CAII-A647 binding fluorescence, higher = more signal
[5] = COS7 lysate on small-molecule microarray, probe aHis, 635 nm (AID 1123); conditions: COS7 cell lysate, fluorescence, higher = more signal;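 note: z-score combines 667nm fluorescence intensity with signal-to-noise per printed compound spot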
[6] = probe aLAP1 signal on lysate-treated microarray – cell lysate, small-molecule microarray, COS7 lysate, primary screen (AID 1124); conditions: probe aLAP1, fluorescence, higher = more signal;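 note: lysate comes from COS7 cells expressing LAP1 and is applied at 0.3 µg/mL; score merges spot fluorescence near 667 nm with signal-to-noise over triplicate slides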
Sam68 (KHDRBS1) = experiment: compounds binding KHDRBS1 protein – biochemical, small-molecule microarray, 635 nm fluorescence, primary screen (AID 1125); conditions: higher = more signal;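 note: score merges 667 nm channel intensity with signal to noise over triplicate slides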
[7] = system: Chordin-like protein 2 (CHRDL2); experiment: compounds binding chordin-like 2 – biochemical, small-molecule microarray, 635 nm fluorescence, primary screen (AID 1126); conditions: fluorescence 635 nm, higher = more signal;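 note: printed compound slides probed with Chrdl2 protein at 4 µg/mL for 1 h at 4 C; score merges 667 nm emission intensity with signal to noise over three replicate slides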
[8] = molecular target: Concanavalin-A (Canavalia ensiformis) (UniProt P02866); experiment: compounds binding concanavalin A lectin – biochemical, small-molecule microarray, Alexa647 label, 635 nm, artefact control for SMM control protein annotation, primary screen (AID 1127); conditions: ConA-A647 binding fluorescence, higher = more signal;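 note: z combines 667 nm emission intensity with signal-to-noise across three replicate slides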
Chain of Concanavalin-A (Canavalia ensiformis) (P02866 whole entry, looked up): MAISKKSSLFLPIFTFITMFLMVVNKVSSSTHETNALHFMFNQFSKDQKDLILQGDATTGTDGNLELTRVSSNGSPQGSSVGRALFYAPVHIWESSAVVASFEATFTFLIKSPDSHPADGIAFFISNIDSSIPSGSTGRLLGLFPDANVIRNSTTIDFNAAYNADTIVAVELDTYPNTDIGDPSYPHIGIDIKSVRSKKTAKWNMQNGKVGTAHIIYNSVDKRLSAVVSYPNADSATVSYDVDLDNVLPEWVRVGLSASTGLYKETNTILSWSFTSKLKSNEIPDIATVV

[9] = compounds binding Alexa647 anti-His antibody – biochemical, small-molecule microarray, 635 nm fluorescence, artefact control for SMM control protein annotation, primary screen (AID 1128); conditions: higher = more signal;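 note: score merges feature fluorescence with signal-to-noise for each printed compound spot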
[10] = system: Human papillomavirus type 1a E7 protein (residues 1-88); experiment: HPV1a E7 small-molecule binders, primary screen, biochemical, small-molecule microarray, residues 1-88, 635 nm (AID 1129); conditions: small-molecule microarray binding, fluorescence 635 nm; higher = more signal
[11] = molecular target: Focal adhesion kinase 1 (Homo sapiens) (UniProt Q05397); experiment: PTK2 protein binding on printed compound slides – biochemical, small-molecule microarray, 635/667 nm fluorescence, BSA, DTT, primary screen (AID 1130); conditions: 635 nm fluorescence, higher = more signal;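 note: composite of spot emission at 667 nm and signal to noise over triplicate slides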
Chain of Focal adhesion kinase 1 (Homo sapiens) (Q05397 whole entry, looked up): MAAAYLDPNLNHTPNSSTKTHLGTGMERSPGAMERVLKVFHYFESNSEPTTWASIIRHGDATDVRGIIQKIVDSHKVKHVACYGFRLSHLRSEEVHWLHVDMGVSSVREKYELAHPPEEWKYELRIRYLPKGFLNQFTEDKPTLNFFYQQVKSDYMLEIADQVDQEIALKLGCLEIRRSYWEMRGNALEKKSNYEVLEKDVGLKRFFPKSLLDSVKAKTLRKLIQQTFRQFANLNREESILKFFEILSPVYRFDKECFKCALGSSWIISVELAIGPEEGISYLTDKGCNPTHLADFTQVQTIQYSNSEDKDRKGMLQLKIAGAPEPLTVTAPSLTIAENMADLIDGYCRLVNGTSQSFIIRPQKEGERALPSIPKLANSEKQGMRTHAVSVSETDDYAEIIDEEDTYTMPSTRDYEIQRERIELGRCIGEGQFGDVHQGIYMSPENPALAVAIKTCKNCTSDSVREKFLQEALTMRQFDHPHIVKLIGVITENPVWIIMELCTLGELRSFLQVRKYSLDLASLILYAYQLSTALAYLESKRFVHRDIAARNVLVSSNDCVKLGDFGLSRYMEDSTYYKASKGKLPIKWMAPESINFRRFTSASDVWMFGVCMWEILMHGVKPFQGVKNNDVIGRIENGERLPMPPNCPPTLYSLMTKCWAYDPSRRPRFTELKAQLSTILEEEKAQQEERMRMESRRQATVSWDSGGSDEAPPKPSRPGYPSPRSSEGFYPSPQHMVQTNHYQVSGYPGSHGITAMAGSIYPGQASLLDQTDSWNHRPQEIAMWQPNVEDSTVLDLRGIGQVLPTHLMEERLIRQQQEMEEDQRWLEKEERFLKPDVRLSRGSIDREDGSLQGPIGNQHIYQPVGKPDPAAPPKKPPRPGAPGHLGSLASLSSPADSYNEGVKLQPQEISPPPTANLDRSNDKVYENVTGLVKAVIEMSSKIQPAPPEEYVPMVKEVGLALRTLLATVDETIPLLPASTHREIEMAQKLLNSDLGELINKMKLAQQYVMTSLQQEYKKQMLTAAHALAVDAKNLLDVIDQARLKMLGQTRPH

[12] = system: Fibrinogen (Alexa647-labelled); experiment: Alexa647-fibrinogen binding to printed small molecules – biochemical, small-molecule microarray, 635/667 nm fluorescence, artefact control for SMM control-protein annotation, profiling panel (AID 1131); conditions: fibrinogen-A647 binding fluorescence, higher = more signal;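 note: z-score merges 667 nm fluorescence with per-spot signal-to-noise over triplicate slides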
[13] = molecular target: Follistatin (Homo sapiens) (UniProt P19883); experiment: FST protein binding to printed compounds – biochemical, small-molecule microarray, 635/667 nm fluorescence, primary screen (AID 1132); conditions: 635 nm fluorescence, higher = more signal
Chain of Follistatin (Homo sapiens) (P19883 whole entry, looked up): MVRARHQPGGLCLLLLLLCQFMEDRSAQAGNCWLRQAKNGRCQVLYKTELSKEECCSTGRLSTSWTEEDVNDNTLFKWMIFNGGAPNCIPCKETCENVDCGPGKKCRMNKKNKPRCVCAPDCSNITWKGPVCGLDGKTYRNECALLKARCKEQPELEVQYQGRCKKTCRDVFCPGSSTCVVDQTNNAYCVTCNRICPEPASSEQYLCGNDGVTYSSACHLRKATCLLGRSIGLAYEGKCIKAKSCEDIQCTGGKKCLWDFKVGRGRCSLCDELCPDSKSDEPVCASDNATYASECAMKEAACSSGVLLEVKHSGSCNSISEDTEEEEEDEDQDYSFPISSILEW

[14] = molecular target: Fibroblast growth factor 2 (Homo sapiens) (UniProt P09038); experiment: basic fibroblast growth factor binding to printed compounds – biochemical, small-molecule microarray, 635/667 nm fluorescence, primary screen (AID 1133); conditions: FGF2, fluorescence 635/667, higher = more signal
Chain of Fibroblast growth factor 2 (Homo sapiens) (P09038 whole entry, looked up): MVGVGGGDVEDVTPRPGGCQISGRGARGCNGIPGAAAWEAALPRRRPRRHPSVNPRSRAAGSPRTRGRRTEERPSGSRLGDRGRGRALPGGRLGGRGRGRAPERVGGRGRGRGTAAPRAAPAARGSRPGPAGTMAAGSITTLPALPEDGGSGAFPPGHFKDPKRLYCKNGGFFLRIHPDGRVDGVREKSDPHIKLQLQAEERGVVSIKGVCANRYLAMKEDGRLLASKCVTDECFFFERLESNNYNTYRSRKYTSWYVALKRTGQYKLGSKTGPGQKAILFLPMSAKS

[15] = JC-1 mitochondrial potential readout, lung cancer cells – cell-based, A549, JC-1 fluorescence, basal, 24 h, 100 nL, profiling panel (AID 1138); conditions: higher = more signal;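 note: A549 lung adenocarcinoma cells under basal conditions with no added stimulus; test concentration not given here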
Lefty1 = Lefty1 protein binding to printed compounds – biochemical, small-molecule microarray, 635/667 nm fluorescence, primary screen (AID 1139); conditions: fluorescence 635/667, higher = more signal
[16] = system: wheat germ agglutinin (Triticum aestivum), Alexa647-labelled; experiment: Alexa647-WGA lectin binding to printed small molecules – biochemical, small-molecule microarray, 635/667 nm fluorescence, artefact control for SMM control-protein annotation, profiling panel (AID 1140); conditions: WGA-A647 binding, 635 nm fluorescence, higher = more signal;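 note: score merges 667 nm feature emission with signal to noise over triplicate slides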
[17] = molecular target: Luciferin 4-monooxygenase (Photinus pyralis) (UniProt P08659); experiment: inhibition of purified Photinus pyralis luciferase – biochemical, luminescence, purified enzyme, 2006 set, primary screen (AID 1141); conditions: purified firefly luciferase, SteadyGlo luminescence, 30 min; higher = more signal, called active from +8 up or from −8 down;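 note: cell-free assay with purified firefly luciferase at 100 ng per well in PBS; test concentration not given here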
Chain of Luciferin 4-monooxygenase (Photinus pyralis) (P08659 whole entry, looked up): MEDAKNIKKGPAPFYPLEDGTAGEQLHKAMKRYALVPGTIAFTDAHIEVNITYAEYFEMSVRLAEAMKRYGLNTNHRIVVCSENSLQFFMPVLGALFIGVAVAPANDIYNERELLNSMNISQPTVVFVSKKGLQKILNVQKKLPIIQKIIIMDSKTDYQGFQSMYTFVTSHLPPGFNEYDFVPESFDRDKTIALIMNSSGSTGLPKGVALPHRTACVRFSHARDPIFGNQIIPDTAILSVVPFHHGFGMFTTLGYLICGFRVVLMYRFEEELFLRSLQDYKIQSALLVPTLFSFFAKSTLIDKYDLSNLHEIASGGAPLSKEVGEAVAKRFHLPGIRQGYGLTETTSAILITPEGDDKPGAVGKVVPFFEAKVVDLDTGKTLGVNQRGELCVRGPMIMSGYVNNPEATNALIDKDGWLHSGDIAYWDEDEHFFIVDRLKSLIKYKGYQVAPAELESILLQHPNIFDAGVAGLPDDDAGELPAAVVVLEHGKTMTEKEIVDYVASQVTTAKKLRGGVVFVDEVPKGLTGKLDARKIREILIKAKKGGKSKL

| SMILES | composite z-score (Albumin (Bos taurus)) | composite Z-score [1] | composite z-score [2] | composite z-score [3] | composite z-score [4] | composite z-score [5] | composite z-score [6] | composite z-score (Sam68 (KHDRBS1)) | composite z-score [7] | composite z-score [8] | composite z-score [9] | composite z-score [10] | composite z-score [11] | composite z-score [12] | composite z-score [13] | composite z-score [14] | z-score [15] | composite z-score (Lefty1) | composite z-score [16] | z-score [17] |
| --- | --- | --- | --- | --- | --- | --- | --- | --- | --- | --- | --- | --- | --- | --- | --- | --- | --- | --- | --- | --- |
| C=C[C@@H](OC)[C@H](O)c1ccc(OC)c(O)c1 | 0.346 and 0.226 | 0.767 (inactive) and -1.19 (inactive) | -0.0044 and -0.521 | -0.0212 and -0.163 | -0.189 and 0.232 | -0.0302 and 0.043 | -0.37 and -0.649 | 0.043 and -0.955 | 1.11 and -0.52 | -0.847 and -1.4 | 0.0608 and -0.368 | -0.285 and -1.14 | -0.294 and -1.03 | -0.267 and -0.492 | 1.03 and 0.477 | 0.731 and 0.0203 | -0.366 and 0.877 | 0.85 and -0.493 | -0.368 and 0.0786 | 0.318 (inactive) and -0.905 (inactive) |
| C[N+](C)(C)CCCCCCNC(=O)[C@H]1C[C@H]2C(=O)N[C@@H](CCCC[N+](C)(C)C)C(=O)N2[C@H]1c1ccc(O)cc1 | -1.56 and 0.119 | -0.232 (inactive) and 0.577 (inactive) | -0.0359 and -0.0947 | -0.136 and -0.0651 | 0.142 and 0.718 | 0.186 and 0.951 | -0.149 and -0.179 | 0.0061 and 0.117 | 0.823 and 0.178 | -0.341 and -0.163 | -0.389 and 0.368 | -0.558 and -0.643 | -0.391 and -0.0304 | -0.112 and -0.705 | 1.13 and 1.16 | 1.52 and 0.18 | -1.08 and -0.207 | 1.56 and 0.452 | 0.618 and -0.277 | 1.03 (inactive) and 0.485 (inactive) |
| C=CCN(CCCC)C(=O)C1N(CCOCCO)C(=O)C2C(C(=O)O)C3C=CC21O3 (stereo not given) | -0.994 and -2.32 | 0.0673 (inactive) and 0.289 (inactive) | -0.372 and -0.457 | -0.211 and -0.185 | 1.01 and 0.811 | 0.806 and -0.742 | 0.675 and 0.0426 | -1.11 and -1.43 | -1.67 and -1.1 | -0.268 and -1.9 | 1.11 and -1.66 | -0.741 and -0.901 | -0.619 and -0.291 | -1.43 and -0.885 | -0.817 and -1.32 | -1.68 and -1.4 | -0.409 and -0.724 | -1.6 and -2.23 | -0.557 and -0.16 | 0.694 (inactive) and 0.806 (inactive) |
| CC(CO)N1C(=O)[C@@H]2C3C(=O)OCCC=C[C@H]3OC23C=CCN(c2ccc4ccccc4c2)C(=O)[C@@H]13 (stereo not given in full) | -0.452 and 0.947 | -0.862 (inactive) and 0.322 (inactive) | -0.1 and -0.498 | -0.14 and -0.299 | 0.838 and 0.84 | 0.506 and 0.368 | 0.697 and 0.476 | 0.31 and -0.264 | -0.937 and -1.09 | 0.0026 and -0.279 | 0.62 and 1.59 | -0.203 and -0.362 | -0.192 and 0.525 | -0.986 and -1.18 | -0.0475 and -0.0413 | -1.53 and -0.879 | 0.638 and 0.972 | -0.0302 and -0.337 | -0.388 and 0.771 | -0.618 (inactive) and -0.657 (inactive) |
| COC(=O)[C@@]1(Cc2ccccc2)[C@H]2c3cc(C(=O)N(C)C)n(Cc4ccc(C)c(F)c4F)c3C[C@H]2CN1C(=O)c1ccccc1 | 0.821 and 0.859 | 0.392 (inactive) and -0.26 (inactive) | 0.141 and 1.27 | 0.106 and -0.0977 | 0.72 and 0.653 | 2.51 and 2.94 | 0.289 and 0.612 | 0.998 and 1.34 | -1.32 and -0.528 | 0.201 and 1.18 | 1.95 and 1.06 | 1.24 and 1.25 | 0.73 and 1.04 | 0.966 and 1.01 | 0.096 and 1.26 | -0.824 and -0.149 | -1.17 and -1.14 | -0.587 and 0.642 | 0.899 and 1.03 | -1.27 (inactive) and 0.773 (inactive) |
